Laboratory results from PubChem BioAssay (NCATS).
Values joined by “and” are separate entries in the source; they are usually repeats but may differ in a detail not shown here. Equal values may be shown once. Records with an inconclusive call do not appear. Values without a mark were called inactive. Active and inactive are the calls of the source. The call rests on the fitted dose curve. Residues, ends and D or L forms follow the SMILES beside them.

Key:
[1] = molecular target: Bile acid receptor (Homo sapiens) (UniProt Q96RI1); test: qHTS assay for small molecule agonists of farnesoid X receptor signaling (AID 588527); settings: HEK293T FXR-UAS-bla, beta-lactamase ratio, 16 h; active compounds read high;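 further: 0% = vehicle basal and 100% = reference agonist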
Chain of Bile acid receptor (Homo sapiens) (Q96RI1 whole entry, looked up): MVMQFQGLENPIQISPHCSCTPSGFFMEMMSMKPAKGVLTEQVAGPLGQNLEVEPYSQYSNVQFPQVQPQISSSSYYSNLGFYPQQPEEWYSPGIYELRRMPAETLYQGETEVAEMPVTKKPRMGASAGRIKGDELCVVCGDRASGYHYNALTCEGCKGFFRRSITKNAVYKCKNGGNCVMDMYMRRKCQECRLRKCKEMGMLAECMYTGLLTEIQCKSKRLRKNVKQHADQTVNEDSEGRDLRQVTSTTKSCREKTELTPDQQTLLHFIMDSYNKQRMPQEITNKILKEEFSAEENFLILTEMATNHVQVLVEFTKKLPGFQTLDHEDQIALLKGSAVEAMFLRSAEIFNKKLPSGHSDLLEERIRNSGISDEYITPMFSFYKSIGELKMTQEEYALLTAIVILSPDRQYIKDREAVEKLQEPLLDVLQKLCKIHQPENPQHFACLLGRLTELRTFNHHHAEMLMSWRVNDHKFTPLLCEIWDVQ
In short: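 FXR-UAS-bla HEK293T cells (10% dialyzed FBS) preincubated 5-7 h at 37 C, then compounds at up to 92 uM for 16 h at 37 C. CCF4 beta-lactamase read-out after 2 h RT. Normalized to chenodeoxycholic acid (100 uM) and DMSO; Hill fit gave EC50 and efficacy.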

[2] = molecular target: Peroxisome proliferator-activated receptor delta (Homo sapiens) (UniProt Q03181); test: qHTS assay for small molecule agonists of peroxisome proliferator-activated receptor delta signaling (AID 588534); settings: HEK293T PPARdelta-UAS-bla, beta-lactamase ratio, 18 h; series mostly up to 76.7 µM;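 further: 0% = DMSO basal wells and 100% = positive control agonist at 10 µM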
Chain of Peroxisome proliferator-activated receptor delta (Homo sapiens) (Q03181 whole entry, looked up): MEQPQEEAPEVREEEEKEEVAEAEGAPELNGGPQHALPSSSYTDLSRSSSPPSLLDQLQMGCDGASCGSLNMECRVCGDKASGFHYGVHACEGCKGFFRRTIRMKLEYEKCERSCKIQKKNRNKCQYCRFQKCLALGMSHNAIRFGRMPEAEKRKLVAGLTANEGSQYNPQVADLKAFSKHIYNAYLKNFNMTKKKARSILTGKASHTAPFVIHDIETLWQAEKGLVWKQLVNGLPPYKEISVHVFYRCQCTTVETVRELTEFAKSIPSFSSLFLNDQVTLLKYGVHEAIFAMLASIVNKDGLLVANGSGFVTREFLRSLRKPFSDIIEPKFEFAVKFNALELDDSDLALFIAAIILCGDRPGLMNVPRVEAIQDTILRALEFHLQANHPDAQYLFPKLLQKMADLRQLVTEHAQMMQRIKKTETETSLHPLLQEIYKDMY
In short: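 Titration series tested in agonist mode on beta-lactamase reporter cells; 18 hrs at 37 C after a 5 hr pre-incubation. Readout: CCF4 fluorescence, 2 hrs RT. Hill equation gives EC50 and maximal response.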

SMILES	activation [1]	outcome [2]
COc1ccc(C(=O)c2ccccc2)c(O)c1	-3.45% and -6.15%	inactive
NCCNCCNCCN	-3.81%	inactive
CC(O)C(=O)O (stereo not given)	-0.922%	inactive
Cc1c(C)c2c(c(C)c1O)CCC(C)(COc1ccc(CC3SC(=O)NC3=O)cc1)O2 (stereo not given)	9.23%	
CC12CCC(CC1)C(C)(C)O2	-0.483%	inactive
COc1cc(C=O)ccc1O	-1.98% and -0.968%	inactive
Cc1cc(NS(=O)(=O)c2ccc(N)cc2)no1	-1.53%	
CC(=O)Nc1ccccc1	3.71%	inactive
CCCCCCCC(=O)OCC(COC(=O)CCCCCCC)OC(=O)CCCCCCC	-2.1%	inactive
c1ccc2sc(SSc3nc4ccccc4s3)nc2c1	4.39%	inactive
COc1c2occc2cc2ccc(=O)oc12	0.341% and 4.08%	inactive
CC(O)CN(CCN(CC(C)O)CC(C)O)CC(C)O (stereo not given)	0.352%	inactive
COC(=O)[C@H](Cc1ccccc1)NC(=O)[C@@H](N)CC(=O)O (H-Asp-Phe-OMe)	-0.395% and 1.51%	inactive
Nc1ccc(S(=O)(=O)c2ccc(N)cc2)cc1	5.45% and -0.614%	inactive
Cc1ncc(CO)c(CO)c1O	-0.349%	inactive
CCOC(=O)c1ccc(O)cc1	0.927%	inactive
Oc1ccccc1	0.295% and -0.629% and -5.57%	inactive
NC(=O)c1ccccc1O	-3.79%	inactive
O=C(c1ccccc1)c1ccccc1	-1.37% and -0.544%	inactive
CC(=O)O[C@H]1C(=O)[C@@]2(C)[C@H]([C@H](OC(=O)c3ccccc3)[C@]3(O)C[C@H](OC(=O)[C@H](O)[C@@H](NC(=O)c4ccccc4)c4ccccc4)C(C)=C1C3(C)C)[C@]1(OC(C)=O)CO[C@@H]1C[C@@H]2O	3.09%	
CCCc1c(OCCCCc2nn[nH]n2)ccc(C(C)=O)c1O	7.75%	
S=P(N1CC1)(N1CC1)N1CC1	4.46%	inactive
